Rows were chosen to be rich in hits. Some 10% of all compounds tested hit in one or more screens of this group.
FLuc inh = Firefly luciferase inhibition profiling of diverse chemical library using quantitative high-throughput screening; actives 2.5% (n = 76,000); Potency, µM (doses to about 115 µM), actives largely listed as inhibitors; purified P. pyralis luciferase, luminescence, biochemical; AID 1347043, 2019; Luciferin 4-monooxygenase (Photinus pyralis), P08659; note: nearly all actives have a fitted effect of over 65% in size
Target sequence (P08659 whole entry, looked up): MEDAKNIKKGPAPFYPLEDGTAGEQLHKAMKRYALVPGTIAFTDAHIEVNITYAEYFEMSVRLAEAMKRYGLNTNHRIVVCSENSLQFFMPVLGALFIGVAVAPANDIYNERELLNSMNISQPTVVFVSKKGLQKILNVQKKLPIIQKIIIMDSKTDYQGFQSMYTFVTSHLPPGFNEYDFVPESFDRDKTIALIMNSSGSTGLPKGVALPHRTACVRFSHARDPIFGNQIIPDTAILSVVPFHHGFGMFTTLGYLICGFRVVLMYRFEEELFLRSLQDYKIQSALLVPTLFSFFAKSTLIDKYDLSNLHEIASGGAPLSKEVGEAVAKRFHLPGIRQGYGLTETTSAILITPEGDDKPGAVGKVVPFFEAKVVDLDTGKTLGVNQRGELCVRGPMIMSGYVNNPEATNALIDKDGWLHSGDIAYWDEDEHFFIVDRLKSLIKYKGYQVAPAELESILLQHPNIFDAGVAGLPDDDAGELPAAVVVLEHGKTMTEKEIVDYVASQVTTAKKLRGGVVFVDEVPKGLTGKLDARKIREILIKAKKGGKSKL
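FLuc 10nM, D-luciferin 10uM, ATP 10uM, Mg acetate 10mM, Tris acetate pH 7.5, Tween/BSA; cpd qHTS; enzyme added last; CCD luminescence.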
HEK cytotox = Cytotoxic Profiling in HEK 293 Cell Line of Diverse Libraries Using Quantitative High-Throughput Screening; HEK 293 viability, ATP luminescence (CellTiter-Glo), 48-72 h; Potency, µM (doses to about 115 µM), for inactives: top-dose activity change, negative = cytotoxicity, hits mostly inhibitors; actives 6.6% (n = 94,000); note: nearly all actives have a fitted effect of over 60% in size
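ATP-coupled CellTiter-Glo luminescence served as viability read-out, recorded 10 min after reagent addition at room temperature. HEK 293 cells, 250 cells/well, had been incubated with pintool-transferred compound for 48 or 72 hr at 37 degree Celsius.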
GPT2 inh = Primary qHTS assay for inhibitors of Glutamate pyruvate transaminase 2 (GPT2). Alanine aminotransferase 2 (Homo sapiens), Q8TD30. Recombinant GPT2, coupled pyruvate oxidase/HRP Amplex Red fluorescence. Potency, µM (series often up to 57.7 µM), for the others: top-dose activity change, negative = inhibition, usual class: inhibitors. actives 0.25% (n = 100,000). AID 1671188, 2021; note: nearly all actives have a fitted effect of over 60% in size
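Inhibition is scored from Amplex Red fluorescence generated when pyruvate oxidase and HRP act on pyruvate released by GPT2. Reactions contain 10ng/uL enzyme, 250uM a-KG and 2mM L-alanine and run 30 min at room temperature.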
hNpr1 antagonist = Natriuretic polypeptide receptor (hNpr1) antagonism - Primary qHTS. Atrial natriuretic peptide receptor 1 (Homo sapiens), P16066. HEK293 hNpr1 GloSensor cGMP, ANP-stimulated luminescence. Potency, µM (series often up to 46.3 µM), for inactives: at the top dose activity change, negative = inhibition, usual class: inhibitors. actives 1.6% (n = 76,000). AID 1347048, 2019; calls by dose curve; note: nearly all actives have a fitted effect of over 60% in size
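HEK293 cells stably expressing human Npr1 and cGMP GloSensor pGS-40F, loaded 2 h with 2% GloSensor reagent, given compound 30 min at room temperature. Luminescence read before and 20 min after 0.1 nM hNppA.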
NIH3T3 tox = Cytotoxic Profiling in NIH 3T3 Cell Line of Diverse Libraries Using Quantitative High-Throughput Screening; NIH 3T3 viability, CellTiter-Glo ATP luminescence, 48-72 h; Potency, µM (top dose mostly 96.7 µM), for the others: at the top dose activity change, negative = cytotoxicity, actives largely listed as inhibitors; actives 4.3% (n = 94,000); AID 1345082, 2018; note: nearly all actives have a fitted effect of over 55% in size
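First NIH 3T3 cells are plated at 400 cells/well; next compound is pinned in; then plates incubate 48 or 72 hr at 37 °C; finally CellTiter-Glo is added and luminescence read after 10 min.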
Active calls of the source: *; i = inactive; u = inconclusive; x = no result shown; [ ] = remark or other dose. Unless noted, calls come from the whole dose curve; as a rule, active = well fitted curve in the direction sought with a large enough effect; inconclusive = small, poorly fitted or top-dose-only effect, or another doubt; inactive = no such curve, though single readings can be large; an effect the other way counts as inactive or inconclusive. % is set by controls: 0 for no effect and ±100 for the full control effect; potency is the fitted concentration of half-maximal effect.

SMILES | FLuc inh | HEK cytotox | GPT2 inh | hNpr1 antagonist | NIH3T3 tox
CCN1c2cc(C(=O)Nc3ccc(Br)cc3)ccc2C(=O)N2CCCCC21 (configuration not stated) | i | u | 1% | -10% | u
Cc1ncsc1C(=O)N1CCCC(CCc2ccc(F)cc2F)C1 (configuration not stated) | i | 89µM* | u | -22% | u
CNC(=O)c1cc(C2CC2)nc2onc(C3CCN(C(=O)c4ccccn4)C3)c12 (configuration not stated) | x | -14% | x | x | -23%
CN1c2cc(C(=O)N3CCN(c4ccccc4Cl)CC3)ccc2C(=O)N2CCCCC21 (configuration not stated) | i | 40µM* | i | 0% | u
Cc1cc(Cn2cc3c4c(cccc42)[C@H](CC(C)C)N[C@H](C(=O)NCCN(C)C)C3)no1 | i | 35µM* | -1% | 6% | 22µM*
C[S+](=O)([O-])NC1CCN(c2ccc3nnc(-c4ccccc4)n3n2)CC1 | x | -5% | x | x | -7%
C[C@H]1CCCN1C(=O)c1nnc(COc2ccc(F)c(F)c2)n1-c1cccnc1 | i | u | -8%[88.5 µM] | -5%[70.6 µM] | 25µM*
CCOCC(=O)N1CCc2nc3cc(-c4ccc(OC)cc4)[nH]n3c(=O)c2C1 | u | u | i | -7% | u
CNc1nccc(N2CCC(CC(=O)NC3CCN(Cc4ccccc4)CC3)CC2)n1 | i | u | i | -13% | 35µM*
COc1ccccc1Nc1ncc2c(n1)CN(C(=O)c1cc3ccccc3n1C)CCN2 | i | 71µM* | -2%[88.5 µM] | -17%[70.6 µM] | u
COCCNC(=O)c1ccc(-c2ccc(N3CCCCCC3)nc2)cc1 | u | u | -26% | -3% | u
O=C(NCCc1ccccc1F)c1ccc2oc(-c3ccccn3)nc2c1 | x | -1% | i | x | -11%
CCN1c2cc(C(=O)Nc3ccc(C)cc3)ccc2C(=O)N2CCCCCC21 (configuration not stated) | u | 40µM* | -2% | -24% | u
CCN1c2cc(C(=O)Nc3ccc(Br)cc3)ccc2C(=O)N2CCCCCC21 (configuration not stated) | i | u | -6% | -12% | 40µM*
CCCS(=O)(=O)N1CCC(N2CC(OCC3CC3)C23CCCCC3)CC1 (configuration not stated) | x | -3% | -12% | x | u
CCCc1ncncc1C(=O)N1CCCC(CCc2ccc(F)cc2)C1 (configuration not stated) | i | u | i | 1% | u
COc1cccc(CN2CC(O)CN(S(=O)(=O)c3ccc(F)cc3)CC2=O)c1OC (configuration not stated) | x | -19% | x | x | u
O=C(NCCc1ccc(Cl)cc1)c1nc(-c2cccc(F)c2)c2cnccn12 | i | u | i | 6% | -26%
CC1=C[C@@H](CNCc2cccnc2)[C@H](C(C)C)C[C@H]1Cc1nnc(-c2ccc([N+](=O)[O-])cc2)o1 | i | 11µM* | i | u | 32µM*
COCCN1CCOc2nc(-c3cccc(OC)c3F)ncc2C1=O | i | -30%[172 µM] | i | -24%[70.6 µM] | u
Cc1cnc(NC(=O)c2ccc3c(c2)OCCN(c2ccccc2)C3)s1 | u | u | i | -16%[70.6 µM] | u
Cc1ccc(CNC(=O)CN2C(=O)C(c3ccccc3)=NC23CCCCC3)cc1 | i | u | 0% | -6% | u
O=C(NC1CC1)c1nc2cccnc2n(CCc2ccccc2)c1=O | x | 56µM* | i | x | -32%[138 µM]
O=C(NCc1ccccc1)c1nc2sccn2c1-c1ccc(C(F)(F)F)cc1 | x | 40µM* | -12% | x | u
O=c1c2nc(-c3ccsc3)ccc2ncn1-c1ccc(F)cc1F | i | 100µM* | -12%[88.5 µM] | -1%[70.6 µM] | 45µM*
SMILES | FLuc inh | HEK cytotox | GPT2 inh | hNpr1 antagonist | NIH3T3 tox
CC1=C[C@@H](CN(C)CCc2ccccn2)[C@H](C(C)C)C[C@H]1Cc1nnc(-c2ccccc2)o1 | i | u | 2% | -19% | u
CC(=O)N1Cc2ccccc2CC2(CCCN(C)C2)C1 (configuration not stated) | x | -6%[172 µM] | 0%[88.5 µM] | x | i
O=C1CCN(C(=O)C2CCN(S(=O)(=O)c3ccc4c(c3)CCC4)CC2)CCCCCCN1 | i | 2% | 2% | 3% | -16%
O=C(Nc1cccc(C(F)(F)F)c1)N[C@H]1CO[C@H]2[C@@H]1OC[C@@H]2n1nnnc1Oc1ccc(-n2ccnc2)cc1 | i | 32µM* | 2% | u | 22µM*
COc1ccc(-c2cnc3n[nH]c(-c4ccc(F)cc4C)c3n2)cc1 | i | 45µM* | i | -1%[70.6 µM] | 32µM*
COc1cccc(NC(=O)[C@@H]2C[C@@H](c3cccc(C(F)(F)F)c3)N(C)C2)c1 | i | 100µM* | -6%[88.5 µM] | -20%[70.6 µM] | 79µM*
O=C(c1ccc(Cn2ccnc2)o1)N1CC[C@@H]2CN(Cc3ccccc3)[C@@H]2C1 | x | 3% | -10% | x | -1%
O=C(Nc1cccc2ccccc12)O[C@@H]1CO[C@H]2[C@@H]1OC[C@@H]2NS(=O)(=O)c1ccc2ccccc2c1 | i | u | 0% | 0% | 79µM*
CCn1ncc(CN2CC[C@@H]3C(=O)NCCCCCCN(Cc4ccncc4)[C@@H]3C2)c1C | i | -5% | i | 0% | -10%
CCc1nc(NC(c2ccccc2)c2ccco2)c2cnn(C)c2n1 (configuration not stated) | i | 40µM* | 3%[11.5 µM] | -4% | u
O=C(NCc1ccccc1Cl)c1nc2sccn2c1-c1ccc(C(F)(F)F)cc1 | x | u | i | x | u
CCn1cc(S(=O)(=O)N2CC3(CCCCC3)CC2COc2ccc(OC)cc2)cn1 (configuration not stated) | x | 32µM* | i | x | u
COc1ccc(F)cc1-c1ccc(CN2CCCCC2C(=O)NCCc2ccc(Cl)cc2)cc1 (configuration not stated) | x | 32µM* | x | x | u
O=C1CC(c2ccccc2)N(Cc2ccncc2)CCCN(S(=O)(=O)c2cccc(F)c2)CCN1 (configuration not stated) | i | 45µM* | i | -13% | u
Cc1nn(-c2ccc(C(C)C)cc2)c(C)c1[C@@H]1C=C[C@@H](NC(=O)NC2CCCCC2)C1 | 7.9µM* | u | 4%[88.5 µM] | u | u
Cc1ccccc1C(=O)NC1CCN(c2cc(-c3cccs3)[nH]n2)C1 (configuration not stated) | i | u | u | -16% | -23%

From PubChem BioAssay
